Bioassay records: PubChem BioAssay, National Center for Advancing Translational Sciences (NCATS)
PINK1 expr mod: changes PINK1 expression; PINK1 immunofluorescence, high-content cytometry, 24 h; Potency, µM (top dose mostly 76.6 µM), for inactives: at the top dose activation (PINK1 increase), hits mostly activators; actives 0.2% (n = 410,000); active means well fitted activation curve with a large enough effect; inconclusive means small, poorly fitted or top-dose-only effect; cell line not stated here; further: % of control where 0% means no effect; nearly all actives have a fitted effect of over 65% in size
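Measures PINK1 amount and localization on or inside mitochondria by immunofluorescence. Stable cells get compounds at 5 concentrations for 24 hours before fixation and staining; CCCP controls included.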
KB-V1 cytotox: kills drug-selected multidrug resistant KB-V1 cells; Potency, µM (highest dose often 46.1 µM), hits mostly cytotoxic; KB-V1 MDR cells viability, CellTiter-Glo, 72 h; AID 1347076; actives 3.4% (n = 400,000); further: on the % scale 0 is the no-effect control and ±100 the full control effect; nearly all actives have a fitted effect of over 60% in size
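Cytotoxicity via CellTiter-Glo luminescence after 72 h compound exposure at 37 degrees C. Cells: drug-selected KB-V1 line, DMEM phenol-red free plus 10% FBS. Compounds tested at multiple concentrations; normalized data fitted to concentration-effect curves.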
MCF10A rereplic: induces DNA re-replication in MCF 10a normal breast cells | MCF 10A DNA re-replication, Hoechst nuclear intensity, 48 h | AID 624296 | Potency, µM (highest dose often 46.1 µM), inactives show top-dose activity, positive = re-replication, hits mostly activators | actives 2.9% (n = 350,000); further: % of control where 0% means no effect; nearly all actives have a fitted effect of over 50% in size
SW480 rerep: DNA re-replication induction in SW480 cells | SW480 DNA re-replication, Hoechst DNA content imaging, 48 h | Potency, µM (series often up to 46.1 µM), for the others: at the top dose re-replication activation, most hits filed as activators | actives 1.8% (n = 340,000) | AID 624297; further: % of control where 0% means no effect; nearly all actives have a fitted effect of over 55% in size
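250 cells/well; 23 nL cpd via pin tool; 48 hr, 37 C, 5% CO2; Hoechst 40 min; imager read of total nuclear intensity, ex 405/em 500-530 nm.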
KB-3-1 tox: kills parental KB-3-1 adenocarcinoma cells; actives 1.4% (n = 400,000); KB-3-1 viability, CellTiter-Glo ATP luminescence, 72 h; Potency, µM (highest dose often 46.1 µM), actives largely listed as cytotoxic; further: on the % scale 0 is the no-effect control and ±100 the full control effect; nearly all actives have a fitted effect of over 60% in size
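Screening of KB-3-1 cells (DMEM, 10% FBS, phenol-red free) ran from lowest to highest compound concentration; after 72 h at 37 °C viability was read luminescently and curves fitted.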
The depositor's hits bear a star; i = inactive; ? = inconclusive; . = no result given; ! = not confirmed by another sample; [ ] = dose if it differs, or a comment. The list is not random: actives were taken first. Their share in the collection is about 6.7%. Unless noted, the call rests on the fitted dose curve; in most records, active means well fitted curve in the direction sought with a large enough effect; inconclusive means small, poorly fitted or top-dose-only effect, or another doubt; inactive means no such curve, though single readings can be large; an effect the other way counts as inactive or inconclusive. Potency means the concentration at half of the fitted maximal effect.

SMILES	PINK1 expr mod	KB-V1 cytotox	MCF10A rereplic	SW480 rerep	KB-3-1 tox
CCN(C1CCCCC1)S(=O)(=O)c1ccc(S(=O)(=O)NCCc2ccncc2)cc1	2%[38.3 µM]	21µM*	?	11%	i
CN1CCN(c2cc3c(c4c2[nH]c2ccccc24)C(=O)CC(C)(C)C3)CC1	1%	i	21µM*	?	?
CCN(CC)C(=O)CN1C(=O)C2(OCC(C)(c3ccccc3)CO2)c2ccccc21 (configuration not stated)	.	i	-2%	10%	i
Cc1ccc(-c2cc(-c3ccccc3)c3c(N)c(S(C)(=O)=O)sc3n2)cc1	-2%	?	?	12µM*	?
NC(N)=N/N=C/c1ccccc1	0%[38.3 µM]	i	0%	0%	i
CC1=C(C#N)C(c2cccnc2)C2=C(N1)c1ccccc1C2=O (configuration not stated)	2%	i	1%	-5%	i
O=C(Nc1ccc(-c2nc3ccccc3[nH]2)cc1)c1ccccc1NS(=O)(=O)c1ccc(F)cc1	20%	i	18µM*	?	i
O=C(Nc1ccc2oc(-c3ccccc3F)nc2c1)c1ccc2c(c1)OCCO2	0%[38.3 µM]	18µM*	?	9%	i
CC1(C)Cc2c(c(N3CCOCC3)nc3sc(C(=O)Nc4ccc(Cl)cc4)c(N)c23)CO1	11%	?	?	20%	16µM*!
CCOc1ccc(C(=O)COC(=O)Cc2n[nH]c(=O)c3ccccc23)cc1	6%	4.6µM*	1.6µM*	2.6µM*	4.1µM*
CCN1/C(=C/C(C)=C/c2sc3ccccc3[n+]2CC)Sc2ccccc21	5%	21µM*!	-7%	30%	0.73µM*
CC(Nc1nc(N2CCCCC2)nc2ccccc12)c1ccccc1 (configuration not stated)	.	?	?	0%	11µM*
CC1CC1c1ccc(/C=C(\C#N)C(=O)Nc2cc(Cl)ccc2Cl)o1 (configuration not stated)	?	i	19%	0%	i
COC(=O)C[C@H]1C[C@H]2c3cc(NC(=O)C4CCOCC4)ccc3O[C@H]2[C@H](CO)O1	1%	i	.	.	i
Cc1c(C(=O)Nc2ccncc2)sc2nc(-c3ccccc3)cn12	11%	i	?	0%	i
N#CCCn1c(=O)cnc2cnc(N3CCNCC3)nc21	-1%	.	.	.	.
O=C(Nc1cc(Cl)ccc1Cl)c1cc([N+](=O)[O-])cc(Br)c1O	0%	i	.	.	i
COC(=O)c1c(NC(=O)c2ccc(N(C)S(=O)(=O)c3ccc(C)cc3)cc2)sc2c1CCCC2	6%	i	5.8µM*	?	i
CCN([C@H](CO)CC(C)C)S(=O)(=O)c1ccccc1	0%	i	9%	-32%	i
OCC[C@@H]1C[C@H](O)[C@@H](O)[C@]2(Cc3ccccc3CCO2)O1	0%	i	7%	-13%	i
Clc1ccc(COn2c(-c3ccc(Cl)cc3)nc3ccccc32)cc1	29%[38.3 µM]	18µM*	16µM*	?	i
Cc1ccccc1-n1nc2c(c1NC(=O)c1ccc(Br)o1)CSC2	3%	13µM*	23%	5%	i
COc1ccccc1C(=O)Nc1nc(-c2ccc(Br)cc2)ns1	1%	.	.	.	.
CC[n+]1ccc(/C=C/c2c[nH]c3ccccc23)cc1	25µM*	i	?	?	1.8µM*
Fc1ccc(-c2nc3ccncc3[nH]2)cc1	-1%	i	-5%	-2%	i
SMILES	PINK1 expr mod	KB-V1 cytotox	MCF10A rereplic	SW480 rerep	KB-3-1 tox
CCN(CC)S(=O)(=O)c1ccc(C(=O)Nn2cnnc2)cc1	-1%	i	-1%	-4%	i
CCOc1ccc(C2c3c(oc4ccc(C)cc4c3=O)C(=O)N2c2nc(C)c(C)s2)cc1OC (configuration not stated)	0%	i	.	.	i
Nc1nc(Br)c2ccccc2c1-c1ccccc1	5%	i	22µM*	?	i
Cc1ccc(S(=O)(=O)N2CCCN(c3nc4cc(C)ccc4cc3C#N)CC2)cc1	?	?	?	-3%	i
Fc1ccc(Br)cc1C1C=C(c2ccc(Br)s2)Nc2ncnn21 (configuration not stated)	18%	?	?	0.58µM*	?
Cc1ccc2cc3cc(C(=O)NCc4ccco4)oc3nc2c1	4%	i	17%	-4%	3.5µM*
COCCCNC(=O)C1CCN(Cc2cc3ccccc3n2Cc2cccc(C)c2)CC1	1%	i	.	.	i
